# From PubChem BioAssay
# FMDV inh: antivirals against foot and mouth disease virus; FMDV antiviral cell-based qHTS; actives 1.2% (n = 410,000); Potency, µM (titrated, usually from 57.9 µM), without a hit: top-dose activity change, negative = inhibition, hits mostly inhibitors; AID 1159524; calls by dose curve; tested in HEK293T cells; further: read-out not given here; potency means the concentration at half of the fitted maximal effect; on the % scale 0 is the no-effect control and ±100 the full control effect; nearly all actives have a fitted effect of over 45% in size
# Cycloheximide cs: counter-screen hit for Shiga toxin inhibitors, cycloheximide; cell reporter, cycloheximide protein synthesis inhibition counterscreen; max response, %; actives 12% (n = 300,000); in the data active means max response mostly above about 13%, no sharp cut-off; inactive means mostly below about 14%; further: read at 38.3 µM for the half of the compounds with a filed dose; 0% is about no effect
# Sm TGR inh: blocks Schistosoma mansoni thioredoxin glutathione reductase; purified TGR, DTNB reduction, TNB absorbance 405 nm; AID 485364; actives 3% (n = 360,000); Potency, µM (doses to about 114 µM), for the others: at the highest dose activity change, negative = inhibition, actives largely listed as inhibitors; active means well fitted inhibition curve with a large enough effect; inconclusive means small, poorly fitted or top-dose-only effect; inactive means no such curve, though single readings can be large or run the other way; further: potency means the concentration at half of the fitted maximal effect; on the % scale 0 is the no-effect control and ±100 the full control effect; nearly all actives have a fitted effect of over 60% in size
#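 Kinetic colorimetric format: TGR-catalysed, NADPH-driven DTNB reduction monitored via TNB absorbance. Enzyme dispensed at 20 nM; compound exposure 15 min at room temperature before reaction start.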
# Shiga toxin inh: blocks Shiga toxin action in Vero cells; Vero cells, Shiga toxin protein synthesis inhibition reporter; inhibition, % at 38.7 µM; actives 9.2% (n = 290,000); in the data active means inhibition mostly above about 28%, no sharp cut-off; inactive means mostly below about 43%; further: 0% is about no effect
# An asterisk follows results filed as active; ? = inconclusive; . = no result given; + = active, no number. Hits are enriched below; roughly 12% of the tested compounds scored in any of these assays.
SMILES,FMDV inh,Cycloheximide cs,Sm TGR inh,Shiga toxin inh
O=C(Nc1ccc2c(c1)C(=O)OC2)c1ccc(Cl)cc1,22.0%,18.2*,-3.9%,40.1
Nc1n[nH]c(-c2ccc(F)cc2)n1,19.7%,7.9,8.0%,13.4
O=C(N/N=C/c1ccc(OC(=O)c2ccccc2Cl)cc1)c1ccccn1,30.6%,48.9*,-22.9%,50.6*
COc1ccc(NS(=O)(=O)c2ccc3[nH]c(=O)ccc3c2)cc1OC,-11.2%,.,10.8%,.
CC(C)N=C1NN=C(c2ccc(Cl)c(Cl)c2)CS1,-2.9%,38.4*,7.8%,102.3*
COc1cc(CNc2ccccc2SC)cc(OC)c1OC,?,-2.0,-2.5%,-10.7
CN(C)c1ccc(/C=C2/C(=N\O)C3CCN2CC3)cc1,9.1%,41.1*,-10.7%,88.6*
COc1ccc(OC)c(Nc2ncnc3sccc23)c1,-0.8%,15.0*,-0.8%,18.5
COc1ccc(C(=O)Nc2nnc(SCc3cc(=O)n4cccc(C)c4n3)s2)cc1,23.4%,.,4.2%,.
CCNc1ccc(C(=O)Nc2ccc3nc(C)sc3c2)cc1[N+](=O)[O-],-17.8%,27.3*,3.8%,31.9
COc1ccc(-c2ccc(C#N)c(SCC(=O)NCc3ccco3)n2)cc1OC,-3.8%,2.9,31.6µM*,-6.0
c1ccc(-c2noc(CN3CCc4sccc4C3)n2)cc1,24.0%,18.2*,.,50.5
COc1ccccc1OCc1cc(C(=O)N(C)CCC2CCOCC2)no1,60.3%,.,.,.
Cc1cc(OCC(=O)N2CCCC2)ccc1Cl,41.8%,22.6*,?,52.3*
Cc1ccc(/C(N)=N/OC(=O)CCC2CCCC2)cc1,36.1%,-2.6,-0.9%,2.7
COc1ccc(OC)c(NC(=O)C2CCN(c3cc(-c4ccccc4)nc4ncnn34)CC2)c1,-10.0%,4.4,0.1%,-19.4
COc1cc(NC(=S)NC(=O)c2ccco2)ccc1NC(=O)C(C)C,44.3%,14.4,25.1µM*,37.2
CCOc1ccccc1C(=O)Nc1c(C(=O)Nc2ccc(F)cc2)oc2ccccc12,-19.5%,.,-3.8%,.
Cc1ccccc1Nc1nc(N)nc(COC(=O)c2ccccc2)n1,17.3%,81.5*,-1.3%,78.9*
O=[N+]([O-])c1ccccc1NCc1c(O)ccc2ccccc12,-3.3%,1.9,1.78µM*,7.9
COc1cccc(OCc2cc(C(=O)N(C)CCC3CCCCO3)no2)c1 (configuration not stated),6.9%,75.4*,8.2%,152.0*
O=C(O)/C=C/C(=O)Nc1ccc(Cl)cc1C(=O)c1ccccc1,-12.3%,-1.3,22.4µM*,3.3
COc1ccccc1OCC(O)Cn1nc(C)cc1C (configuration not stated),10.5%,54.3*,10.7%,103.7*
COc1ccc(-c2nnc(SCC(=O)Nc3nncs3)o2)cc1,27.1%,11.2,12.4%,21.9
CCCc1ccc(-c2cc(N)n[nH]2)cc1,10.5%,29.7*,1.1%,26.9
SMILES,FMDV inh,Cycloheximide cs,Sm TGR inh,Shiga toxin inh
N/C(Cc1ccc(Cl)c(Cl)c1)=N\OC(=O)c1ccc(Br)o1,-6.0%,-2.1,17.1%,-4.0
CC(=O)c1cc(NC(=O)c2ccc(C)cc2)c(=O)oc1C,14.1%,28.0,39.8µM*,71.7*
CCc1ccc(/C=N/NC(=O)c2ccccn2)cc1,12.6µM*,11.7,-7.1%,-4.4
CCc1ccccc1Nc1nc(N)nc(COC(=O)CCS(=O)(=O)c2ccccc2)n1,5.4%,.,0.1%,.
COc1ccc(/C=C/C(=O)c2c(O)c(OC)c3occc3c2OC)cc1,?,14.7*,-7.4%,20.2
COc1cc(NC(=O)c2cc3cc4ccc(C)cc4nc3o2)cc(OC)c1OC,3.16µM*,.,0.1%,.
Cc1csc(N/N=C\c2cccnc2)n1,39.7%,58.4*,22.4µM*,90.8*
COc1ccc(/C(=N/Nc2ncnc3ccccc23)C(=O)O)cc1,57.9%,47.3*,-12.5%,89.0*
Cc1cccc(-c2c3c(=O)n(C)c(=O)n(C)c3cn2CC2CCCO2)c1 (configuration not stated),-7.9%,-1.3,35.5µM*,-10.0
CCc1ccc(N2Cc3ccccc3C2)cc1,27.0%,58.4*,17.8µM*,98.6*
CC(=O)Nc1cccc(NC(=O)C(=O)c2cn(CC(=O)N3CCCCC3)c3ccccc23)c1,13.7%,45.1*,-0.6%,85.2*
O=C(Nc1ccc2c(c1)ncn2C1CCCCC1)c1ccco1,11.4%,37.4*,-20.5%,90.6*
O=S(=O)(Nc1cc(Sc2cccc3cccnc23)c(O)c2ccccc12)c1ccc(F)cc1,12.6µM*,24.5*,3.55µM*,+
Cc1ccc2oc(-c3cccc(NC(=O)c4ccccn4)c3)nc2c1,67.0%,.,.,.
O=S(=O)(/C(=C/c1ccc(C(F)(F)F)cc1)c1nc2ccccc2[nH]1)c1ccccc1,?,-2.3,17.8µM*,-6.3
O=C(CCC1N=C2c3ccccc3N=C(SCc3ccccc3F)N2C1=O)NCc1ccc(F)cc1 (configuration not stated),-15.1%,.,-5.9%,.
O=C(Nc1ccc(N2CCCC2)cc1)c1cccc(F)c1,57.3%,54.0*,?,145.4*
O=C(CC1CCCCC1)NCc1nc(-c2ccccc2)no1,21.9%,-3.3,-0.1%,14.7
CC(=O)Nc1ccc(NC(=O)/C=C/c2ccc3c(c2)OCO3)cc1,10.4%,31.8*,-19.5%,22.8
COc1cccc(-c2nc(COc3ccc(Cl)cc3Cl)no2)c1,31.8%,13.8*,12.7%,14.1
Cc1ccc2oc(=O)c(/C=C(\O)c3ccccc3)nc2c1,-12.2%,1.6,-17.3%,19.5
CCOC(=O)c1sc2cccc(F)c2c1S(=O)(=O)N1CCN(c2cccc(Cl)c2)CC1,-13.9%,.,-10.3%,.
COc1ccc(CN2CCOCCOCCOCCOCCOCC2)cc1,2.4%,-1.6,32.3%,-10.7
O=C(NCc1ccc(Cl)cc1)c1noc2c1CCCCC2,57.8%,32.1*,3.0%,46.8*
O=C(CCCOc1ccccc1)N1CCN(C(=O)c2ccco2)CC1,28.4%,21.1*,-5.9%,87.5*
SMILES,FMDV inh,Cycloheximide cs,Sm TGR inh,Shiga toxin inh
O=C(CCl)Nc1ccc(N2CCCCCC2)cc1,-11.6%,20.1*,.,57.6
COc1cccc(-c2ccnc(-n3ncc(C(=O)NCc4cccnc4)c3C3CC3)n2)c1,-24.4%,.,.,.
CN1C(=O)C2CCCCN2c2ccc(C(=O)NCc3ccccc3Br)cc21 (configuration not stated),15.9%,.,1.1%,.
COc1cccc(CNC(=O)Nc2cc(C(=O)NCc3cccc(F)c3)ccc2N2CCCC2)c1,-7.5%,.,4.6%,.
O=C(O)c1ccc(N/N=C/c2cccc3cccnc23)cc1,?,48.6*,1.7%,83.1*
COc1ccc(N(C)S(=O)(=O)c2cccc(C(=O)OCC(=O)N3CC(C)CC(C)C3)c2)cc1 (configuration not stated),31.6µM*,.,.,.
Cc1cc(C)c(NC(=O)C(=O)NCC(c2cccnc2)N2CCN(Cc3ccccc3)CC2)c(C)c1 (configuration not stated),?,.,20.1%,.
O=c1oc(-c2ccccc2)nc2sc3c(c12)CCC3,48.4%,69.6*,-5.8%,69.8*
CCc1ccccc1N(C)C(=O)c1cn(CC(C)C)c(=O)c2cc(OC)c(OC)cc12,-19.4%,.,-1.0%,.
COc1ccc2ccc(Oc3ncccn3)cc2c1,37.1%,19.4,-11.8%,82.8
CCc1nnc2c(Nc3cc(OC)c(Cl)cc3OC)nc3ccccc3n12,-4.3%,.,-0.7%,.
CC(C)c1ccc2oc(-c3cccc(NC(=O)c4ccc5c(c4)OCCO5)c3)nc2c1,3.5%,.,-3.2%,.
COC(=O)c1c(C)[nH]c(C(=O)/C=C/c2ccccc2F)c1C,20.5%,28.8*,11.5%,62.2*
COc1ccc(Nc2oc(COc3ccc(OC)cc3)nc2C#N)cc1,0.0%,-2.4,0.0%,2.9
CS(=O)(=O)Nc1cccc(-c2cnc3ccccc3n2)c1,-0.4%,36.9*,-11.5%,84.6*
